Assay results taken from the supplement of paper PMC10849652.
The full data set covers some 7,900 targets. This sample favours those with a hit. About 0.6% of all pairs of compound and target were hits.

Tests used:
Assay in all cases: log2 fold change, soluble protein after heating vs DMSO (PISA); higher = thermal stabilisation; K562 cells, 10 uM, 30 min; active = over 0.2 and 3.5 SD of the protein, either way, in both replicates (recomputed)
[1] = compound: C1=CC=C(C=C1)[C@H](COC2=CC3=C(C=C2)NC(=O)N3)NC(=O)C4=CC=CN(C4=O)CC5=CC(=C(C=C5)F)F
How it was run: (§1)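 K562 cells at 2×10^6 cells/mL were exposed to 10 μM compound for 30 min, then aliquots were heated for 3 min across 48°C-58°C, pooled, and extracted in PBS containing 0.5% NP-40 at 4°C. The supernatant after 21,000xg for 90 min was taken as soluble protein and measured by TMTpro 16plex LC-MS/MS with channel sums equalised. Thermal stability is reported relative to control samples, with values from duplicates. Fold changes are given on a log2 scale.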

[2] = compound: CC1=C(SC2=C1C(=N[C@H](C3=NN=C(N32)C)CC(=O)N)C4=CC=C(C=C4)Cl)C
How it was run: as §1

[3] = compound: CC1=C2C(=CC=C1)N=C(N(C2=O)C3=CC=CC=C3C)CN4C=NC5=C(N=CN=C54)N
How it was run: as §1

[4] = compound: Cc1sc2c(c1C)C(c1ccc(Cl)cc1)=N[C@@H](CC(=O)OC(C)(C)C)c1nnc(C)n1-2
How it was run: as §1

[5] = compound: c1ccc([C@@H]2C[C@H]2NC2CCNCC2)cc1
How it was run: as §1

Measured: log2 fold change

SAMSN1 isoform 3 (UniProt Q9NSI8)
inactive: [1] -0.028 | [2] 0.014 | [3] 0.025 | [4] -0.01 | [5] -0.01

RBM39 (UniProt Q14498)
inactive: [1] 0.015 | [2] -0.004 | [3] -0.02 | [4] 0.019 | [5] 0.158

RAP2C (UniProt Q9Y3L5)
UniProt Q9Y3L5, sequence (Q9Y3L5 whole entry, looked up): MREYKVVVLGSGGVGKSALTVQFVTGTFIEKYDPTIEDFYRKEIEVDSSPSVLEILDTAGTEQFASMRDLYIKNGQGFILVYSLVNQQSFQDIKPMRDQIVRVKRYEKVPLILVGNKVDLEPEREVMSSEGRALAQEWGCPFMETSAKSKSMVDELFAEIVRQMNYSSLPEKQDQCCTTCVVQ
inactive: [1] 0 | [2] 0.055 | [3] -0.012 | [4] 0.038 | [5] -0.011

SAAL1 (UniProt Q96ER3)
inactive: [1] -0.054 | [2] 0.03 | [3] 0.046 | [4] 0.109 | [5] -0.043

RAB3IL1 (UniProt Q8TBN0)
inactive: [1] 0.018 | [2] -0.013 | [3] 0.078 | [4] -0.03 | [5] -0.076

RAB5IF isoform 5 (UniProt Q9BUV8)
UniProt Q9BUV8, sequence (Q9BUV8 whole entry, looked up): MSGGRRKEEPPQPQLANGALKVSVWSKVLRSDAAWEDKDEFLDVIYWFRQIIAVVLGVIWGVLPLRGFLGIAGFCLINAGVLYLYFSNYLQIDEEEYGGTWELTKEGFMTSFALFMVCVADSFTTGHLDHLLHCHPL
inactive: [1] 0.003 | [2] 0.101 | [3] 0.024 | [4] -0.08 | [5] 0.028

SCCPDH (UniProt Q8NBX0)
UniProt Q8NBX0, sequence (Q8NBX0 whole entry, looked up): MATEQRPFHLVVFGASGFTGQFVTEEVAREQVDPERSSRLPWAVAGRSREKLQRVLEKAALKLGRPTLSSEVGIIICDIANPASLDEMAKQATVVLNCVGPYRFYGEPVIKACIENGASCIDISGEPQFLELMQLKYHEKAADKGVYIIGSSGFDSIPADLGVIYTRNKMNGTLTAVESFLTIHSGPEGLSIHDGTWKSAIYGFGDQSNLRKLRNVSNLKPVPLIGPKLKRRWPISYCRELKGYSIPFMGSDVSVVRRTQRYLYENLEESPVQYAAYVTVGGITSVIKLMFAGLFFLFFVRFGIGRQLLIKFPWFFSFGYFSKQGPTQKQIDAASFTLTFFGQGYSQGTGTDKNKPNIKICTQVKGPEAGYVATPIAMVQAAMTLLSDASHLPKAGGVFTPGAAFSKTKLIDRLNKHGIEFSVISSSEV
inactive: [1] -0.047 | [2] 0.087 | [3] 0.002 | [4] -0.003 | [5] -0.059

RBM27 (UniProt Q9P2N5)
inactive: [1] -0.015 | [2] 0.005 | [3] 0.049 | [4] 0.029 | [5] -0.01

RBIS (UniProt Q8N0T1)
UniProt Q8N0T1, sequence (Q8N0T1 whole entry, looked up): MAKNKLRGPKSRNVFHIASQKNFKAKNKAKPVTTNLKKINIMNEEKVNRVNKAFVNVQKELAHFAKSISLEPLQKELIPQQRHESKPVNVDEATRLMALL
inactive: [1] 0.035 | [2] -0.034 | [3] -0.02 | [4] 0.101 | [5] 0

RBM17 (UniProt Q96I25)
inactive: [1] -0.038 | [2] 0.017 | [3] 0.049 | [4] 0.003 | [5] -0.013

SAFB2 (UniProt K7EQU4)
inactive: [1] -0.338

RPS19 (UniProt P39019)
inactive: [1] 0.108 | [2] -0.158 | [3] -0.197 | [4] 0.107 | [5] -0.002

RFC3 (UniProt P40938)
inactive: [1] -0.005 | [2] 0.028 | [3] 0.029 | [4] -0.019 | [5] -0.074

RSRC2 (UniProt Q7L4I2)
inactive: [1] 0.034 | [2] 0 | [3] -0.045 | [4] 0.022 | [5] 0.085

SLC19A1 (UniProt P41440)
inactive: [1] -0.025 | [2] 0.065 | [3] 0.045 | [4] -0.013 | [5] 0.017

SFXN5 (UniProt Q8TD22)
inactive: [1] -0.079 | [2] 0.024 | [3] -0.11 | [4] 0.007 | [5] -0.061

RALGPS2 (UniProt Q86X27)
inactive: [1] -0.069 | [2] 0.073 | [3] -0.093 | [4] 0.116 | [5] -0.01

REL (UniProt Q04864)
inactive: [1] 0.058 | [2] 0.048 | [3] 0.046 | [4] 0.037 | [5] 0.065

RBM26 isoform 2 (UniProt Q5T8P6)
inactive: [1] -0.068 | [2] 0.016 | [3] 0.144 | [4] -0.011 | [5] 0.012

RIOK2 (UniProt Q9BVS4)
inactive: [1] 0.034 | [2] -0.038 | [3] -0.119 | [4] 0.116 | [5] -0.009

SEPTIN5 (UniProt G3XAH0)
inactive: [1] 0.002 | [2] -0.014 | [3] 0.061 | [4] -0.043 | [5] -0.031

RNF187 (UniProt Q5TA31)
inactive: [1] -0.047 | [2] 0.07 | [3] -0.033 | [4] -0.083 | [5] -0.033

RUFY1 (UniProt Q96T51)
inactive: [1] -0.006 | [2] -0.029 | [3] 0.041 | [4] 0.002 | [5] -0.028

RB1 (UniProt P06400)
UniProt P06400, sequence (P06400 whole entry, looked up): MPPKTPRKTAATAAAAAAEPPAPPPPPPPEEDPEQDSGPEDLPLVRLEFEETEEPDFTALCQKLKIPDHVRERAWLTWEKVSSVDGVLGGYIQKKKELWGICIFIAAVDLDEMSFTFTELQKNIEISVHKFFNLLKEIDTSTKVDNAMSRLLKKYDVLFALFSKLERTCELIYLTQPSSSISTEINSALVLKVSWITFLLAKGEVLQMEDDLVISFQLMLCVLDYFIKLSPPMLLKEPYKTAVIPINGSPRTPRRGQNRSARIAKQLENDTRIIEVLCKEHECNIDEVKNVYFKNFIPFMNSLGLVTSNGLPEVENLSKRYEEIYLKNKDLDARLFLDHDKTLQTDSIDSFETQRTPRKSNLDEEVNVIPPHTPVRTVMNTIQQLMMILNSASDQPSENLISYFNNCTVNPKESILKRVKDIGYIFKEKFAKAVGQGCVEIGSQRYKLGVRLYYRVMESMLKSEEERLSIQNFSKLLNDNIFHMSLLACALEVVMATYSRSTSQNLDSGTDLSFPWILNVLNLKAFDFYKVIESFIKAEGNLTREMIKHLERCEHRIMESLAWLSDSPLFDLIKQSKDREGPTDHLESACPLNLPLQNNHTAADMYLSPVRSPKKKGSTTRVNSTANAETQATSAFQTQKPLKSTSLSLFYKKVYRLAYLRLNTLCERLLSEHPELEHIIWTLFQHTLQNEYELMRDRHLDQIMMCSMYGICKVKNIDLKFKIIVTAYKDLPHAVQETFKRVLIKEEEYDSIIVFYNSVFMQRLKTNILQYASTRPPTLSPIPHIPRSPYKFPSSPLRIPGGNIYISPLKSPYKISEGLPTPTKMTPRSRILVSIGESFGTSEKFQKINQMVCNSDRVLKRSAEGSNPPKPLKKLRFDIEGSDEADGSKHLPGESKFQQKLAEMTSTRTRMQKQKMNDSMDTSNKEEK
inactive: [1] -0.038 | [2] 0.064 | [3] 0.048 | [4] 0.011 | [5] 0

RAB3IL1 (UniProt E9PK89)
inactive: [1] 0.05 | [2] 0.259 | [3] -0.107 | [4] 0.15 | [5] -0.136

RPAIN isoform 8 (UniProt Q86UA6)
inactive: [1] 0.026 | [2] 0.057 | [3] 0.046 | [4] -0.038 | [5] 0.006

RAP1GDS1 isoform 5 (UniProt P52306)
inactive: [1] -0.093 | [2] -0.01 | [3] 0.119 | [4] -0.001 | [5] -0.009

RCC1 isoform 2 (UniProt P18754)
UniProt P18754, sequence (P18754 whole entry, looked up): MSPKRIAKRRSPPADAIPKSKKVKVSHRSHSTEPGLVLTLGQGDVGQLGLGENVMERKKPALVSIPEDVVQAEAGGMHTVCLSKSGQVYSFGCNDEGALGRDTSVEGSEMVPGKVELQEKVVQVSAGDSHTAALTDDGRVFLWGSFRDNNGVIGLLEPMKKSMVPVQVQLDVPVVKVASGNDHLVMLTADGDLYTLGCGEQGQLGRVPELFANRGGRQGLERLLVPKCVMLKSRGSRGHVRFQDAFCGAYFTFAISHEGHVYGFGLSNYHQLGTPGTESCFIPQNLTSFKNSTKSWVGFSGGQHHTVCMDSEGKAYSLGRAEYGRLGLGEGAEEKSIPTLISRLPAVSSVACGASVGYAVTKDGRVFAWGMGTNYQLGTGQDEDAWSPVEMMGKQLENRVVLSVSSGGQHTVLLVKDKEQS
inactive: [1] -0.175 | [2] 0.096 | [3] 0.176 | [4] 0.012 | [5] -0.058

RPS4X (UniProt P62701)
inactive: [1] 0.105 | [2] -0.255 | [3] -0.232 | [4] 0.148 | [5] 0.001

RRAS2 isoform 4 (UniProt P62070)
UniProt P62070, sequence (P62070 whole entry, looked up): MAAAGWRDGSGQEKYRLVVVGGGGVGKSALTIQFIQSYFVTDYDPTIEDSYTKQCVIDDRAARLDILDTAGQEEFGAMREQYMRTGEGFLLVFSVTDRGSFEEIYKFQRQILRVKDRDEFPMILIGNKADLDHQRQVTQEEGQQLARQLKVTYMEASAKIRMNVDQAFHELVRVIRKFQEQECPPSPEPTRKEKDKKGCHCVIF
inactive: [1] 0.045 | [2] -0.017 | [3] -0.062 | [4] -0.03 | [5] 0.011

RSRC1 (UniProt Q96IZ7)
inactive: [1] -0.002 | [2] -0.019 | [3] 0.079 | [4] -0.019 | [5] -0.03

RPS14 (UniProt P62263)
inactive: [1] 0.041 | [2] -0.162 | [3] -0.238 | [4] 0.078 | [5] -0.036

RNF41 (UniProt Q9H4P4)
inactive: [1] 0.039

RNASET2 (UniProt O00584)
inactive: [1] 0.037 | [2] -0.038 | [3] 0.063 | [4] -0.013 | [5] 0.012

SDCBP (UniProt O00560)
UniProt O00560, sequence (O00560 whole entry, looked up): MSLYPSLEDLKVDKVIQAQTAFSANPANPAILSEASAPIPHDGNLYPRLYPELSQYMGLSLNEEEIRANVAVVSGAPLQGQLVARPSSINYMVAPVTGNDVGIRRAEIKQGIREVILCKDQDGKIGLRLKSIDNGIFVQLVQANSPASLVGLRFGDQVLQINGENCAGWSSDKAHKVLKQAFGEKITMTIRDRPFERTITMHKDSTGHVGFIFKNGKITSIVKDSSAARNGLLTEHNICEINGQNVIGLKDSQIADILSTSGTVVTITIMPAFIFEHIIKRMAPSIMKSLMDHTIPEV
inactive: [1] 0.029 | [2] -0.031 | [3] -0.067 | [4] 0.04 | [5] -0.102

RPS5 (UniProt P46782)
inactive: [1] 0.049 | [2] -0.144 | [3] -0.214 | [4] 0.082 | [5] 0.001

ROCK2 (UniProt O75116)
inactive: [1] -0.026 | [2] 0.003 | [3] 0.085 | [4] 0.024 | [5] -0.01

SCLT1 (UniProt Q96NL6)
UniProt Q96NL6, sequence (Q96NL6 whole entry, looked up): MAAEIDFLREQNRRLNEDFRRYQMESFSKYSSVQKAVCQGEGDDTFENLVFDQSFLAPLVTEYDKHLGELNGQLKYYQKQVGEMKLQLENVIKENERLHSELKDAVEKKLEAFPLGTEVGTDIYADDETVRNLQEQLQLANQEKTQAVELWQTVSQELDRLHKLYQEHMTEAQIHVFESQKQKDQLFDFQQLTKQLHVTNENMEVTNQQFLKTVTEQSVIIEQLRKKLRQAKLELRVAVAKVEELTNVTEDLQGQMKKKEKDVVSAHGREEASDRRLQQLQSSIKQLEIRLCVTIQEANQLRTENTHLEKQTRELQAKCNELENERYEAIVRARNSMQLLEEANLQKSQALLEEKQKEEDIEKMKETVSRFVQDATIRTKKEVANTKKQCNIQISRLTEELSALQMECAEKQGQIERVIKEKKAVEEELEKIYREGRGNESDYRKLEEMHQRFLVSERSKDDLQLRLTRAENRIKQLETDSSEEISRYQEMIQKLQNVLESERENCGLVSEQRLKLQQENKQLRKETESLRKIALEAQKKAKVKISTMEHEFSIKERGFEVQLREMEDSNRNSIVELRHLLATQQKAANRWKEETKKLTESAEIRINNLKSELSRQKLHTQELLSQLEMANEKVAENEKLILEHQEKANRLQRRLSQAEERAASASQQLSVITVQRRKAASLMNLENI
inactive: [1] 0.078 | [2] 0.215 | [3] 0.222 | [4] 0.001 | [5] -0.039

RCN3 (UniProt Q96D15)
inactive: [1] 0.016 | [2] 0.032 | [3] -0.061 | [4] -0.01 | [5] 0.023

RRP12 (UniProt Q5JTH9)
UniProt Q5JTH9, sequence (Q5JTH9 whole entry, looked up): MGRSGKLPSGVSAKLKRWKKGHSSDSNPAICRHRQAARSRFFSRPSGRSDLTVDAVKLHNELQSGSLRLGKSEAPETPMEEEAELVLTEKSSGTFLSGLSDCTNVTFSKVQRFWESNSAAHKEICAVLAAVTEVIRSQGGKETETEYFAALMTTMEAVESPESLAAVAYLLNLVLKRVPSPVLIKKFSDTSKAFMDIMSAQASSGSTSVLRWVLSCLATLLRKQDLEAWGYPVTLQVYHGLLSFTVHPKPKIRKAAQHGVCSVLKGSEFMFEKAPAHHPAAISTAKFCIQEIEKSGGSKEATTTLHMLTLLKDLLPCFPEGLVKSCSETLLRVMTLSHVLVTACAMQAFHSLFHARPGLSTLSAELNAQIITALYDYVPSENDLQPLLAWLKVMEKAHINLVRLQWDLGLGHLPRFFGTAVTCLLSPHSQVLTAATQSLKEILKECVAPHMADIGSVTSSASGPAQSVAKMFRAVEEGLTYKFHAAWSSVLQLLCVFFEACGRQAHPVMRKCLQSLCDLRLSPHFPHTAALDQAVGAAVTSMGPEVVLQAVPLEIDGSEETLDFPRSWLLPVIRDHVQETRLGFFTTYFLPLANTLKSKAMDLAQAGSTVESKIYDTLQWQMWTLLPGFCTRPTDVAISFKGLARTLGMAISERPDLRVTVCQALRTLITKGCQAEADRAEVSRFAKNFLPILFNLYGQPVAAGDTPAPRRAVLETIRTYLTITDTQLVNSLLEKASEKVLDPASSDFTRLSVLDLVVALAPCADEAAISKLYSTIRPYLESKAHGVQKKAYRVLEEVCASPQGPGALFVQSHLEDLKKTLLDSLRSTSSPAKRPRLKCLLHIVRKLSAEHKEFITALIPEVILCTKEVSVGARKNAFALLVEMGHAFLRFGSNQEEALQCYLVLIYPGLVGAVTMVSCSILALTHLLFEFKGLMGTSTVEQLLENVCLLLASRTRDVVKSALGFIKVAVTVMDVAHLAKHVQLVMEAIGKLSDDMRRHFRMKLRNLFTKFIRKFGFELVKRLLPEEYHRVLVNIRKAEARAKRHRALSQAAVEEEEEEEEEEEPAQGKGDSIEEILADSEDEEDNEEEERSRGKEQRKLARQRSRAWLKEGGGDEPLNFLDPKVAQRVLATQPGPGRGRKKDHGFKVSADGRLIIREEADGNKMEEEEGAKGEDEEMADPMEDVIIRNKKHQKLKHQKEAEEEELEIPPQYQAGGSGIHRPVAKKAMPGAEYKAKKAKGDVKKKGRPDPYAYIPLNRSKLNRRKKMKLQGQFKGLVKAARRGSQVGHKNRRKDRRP
inactive: [1] -0.015 | [2] -0.068 | [3] 0.045 | [4] 0.001 | [5] 0

RDH11 (UniProt Q8TC12)
inactive: [1] 0.258 | [2] 0.06 | [3] 0.266 | [4] 0.115 | [5] -0.058

RBM12 (UniProt Q9NTZ6)
inactive: [1] -0.039 | [2] 0.023 | [3] 0.077 | [4] -0.064 | [5] -0.006

RNF185 (UniProt Q96GF1)
inactive: [1] -0.157 | [2] 0 | [3] 0.006 | [4] 0.104 | [5] -0.168

RPS20 isoform 2 (UniProt P60866)
inactive: [1] -0.002 | [2] -0.114 | [3] -0.051 | [4] 0.059 | [5] 0

SCAMP2 (UniProt O15127)
inactive: [1] 0.061 | [2] 0.026 | [3] -0.041 | [4] -0.105 | [5] -0.048

RPS3 (UniProt P23396)
inactive: [1] 0.055 | [2] -0.118 | [3] -0.127 | [4] 0.083 | [5] 0.015

SERPINA7 (UniProt P05543)
inactive: [1] -0.014 | [2] -0.001 | [3] 0.1 | [4] 0.12 | [5] 0.128

SCAF8 isoform 2 (UniProt Q9UPN6)
inactive: [1] -0.072 | [2] 0.099 | [3] 0.254 | [4] -0.016 | [5] 0.012

SEC16A isoform 5 (UniProt O15027)
inactive: [1] 0.014 | [2] 0.012 | [3] 0.154 | [4] 0.011 | [5] -0.006

RDH13 (UniProt Q8NBN7)
inactive: [1] -0.013 | [2] 0.052 | [3] 0.032 | [4] 0.013 | [5] -0.062

RPS6KA1 isoform 2 (UniProt Q15418)
inactive: [1] -0.059 | [2] 0.048 | [3] 0.051 | [4] -0.009 | [5] -0.018

RMC1 (UniProt Q96DM3)
inactive: [1] -0.009 | [2] 0.064 | [3] 0.1 | [4] 0.019 | [5] 0.063

REEP4 (UniProt Q9H6H4)
UniProt Q9H6H4, sequence (Q9H6H4 whole entry, looked up): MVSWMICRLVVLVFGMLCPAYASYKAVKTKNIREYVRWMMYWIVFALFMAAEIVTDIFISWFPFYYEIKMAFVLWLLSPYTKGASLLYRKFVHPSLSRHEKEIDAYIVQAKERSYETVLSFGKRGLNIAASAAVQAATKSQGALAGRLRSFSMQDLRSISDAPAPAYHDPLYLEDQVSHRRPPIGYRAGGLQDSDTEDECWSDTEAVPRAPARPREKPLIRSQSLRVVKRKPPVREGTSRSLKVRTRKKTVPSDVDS
inactive: [1] -0.004 | [2] -0.034 | [3] -0.023 | [4] 0.081 | [5] 0.003

SESN2 (UniProt P58004)
inactive: [1] -0.03 | [2] -0.031 | [3] 0.067 | [4] 0.066 | [5] -0.028
